Some test systems named below: SK-MEL-2 melanoma; EKVX NSCLC; SN12C renal; UO-31 renal; TK-10 renal; ACHN renal; CAKI-1 renal; A498 renal; CCRF-CEM leukemia; MOLT-4 leukemia; SR leukemia; RPMI-8226 leukemia; OVCAR-8 ovarian; OVCAR-5 ovarian; OVCAR-4 ovarian; SK-OV-3 ovarian; IGROV1 ovarian; OVCAR-3 ovarian; HS 578T breast; NCI/ADR-RES ovarian.
Holding throughout (experiment): NCI-60 one-dose screen, 48 h (100 = growth as untreated, 0 = no growth, -100 = all killed)
Common to all, as to conditions: 10 µM unless noted

Compounds without any hit were thinned out: in the full panel of roughly 83,000, 20% have a hit.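 How to read the values: 0–100, growth inhibition (40 = 60% inhibited); 0, no net growth; -100 to 0, cell death (-40 = 40% of starting cells died; -100 = all dead).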 A number with no mark means an inactive call. The source made the active and inactive calls. How the source made its calls: active means growth percent below 10; inactive means the rest.

Regarding `N=C(N)c1ccc(-c2ccc(-c3ccccc3)s2)cc1`, the growth in the test with SK-MEL-2 melanoma is 105%; in the test on EKVX NSCLC, 84.6%; in the test with SN12C renal, 70.3%; with UO-31 renal, 83.5%; with TK-10 renal, 108%; in the test on ACHN renal, 68.3%. Besides, the growth is 14.5% with CAKI-1 renal; 89.1% in the test with A498 renal; 21% in the test on CCRF-CEM leukemia; -3.58% (active) with MOLT-4 leukemia; 7.19% (active) in the test with SR leukemia; -4.15% (active) in the test on RPMI-8226 leukemia. The growth in the test with OVCAR-8 ovarian is 38.1%; in the test on OVCAR-5 ovarian, 61.4%; in the test with OVCAR-4 ovarian it was 45.8%; in the test with SK-OV-3 ovarian it was 85.2%; in the test on IGROV1 ovarian it was 60.2%; with OVCAR-3 ovarian, 53.7%. For the same compound, the growth in the test on HS 578T breast is 87.8%; in the test on NCI/ADR-RES ovarian, 89.2%.

Consider `CCN(CC)c1ccc(CNc2cc(C)nc3ccccc23)cc1`, for which the growth with SK-MEL-2 melanoma was 84.2%; with EKVX NSCLC it was 42.6%; in the test on SN12C renal it was 75.4%; in the test on UO-31 renal, 40%; in the test with TK-10 renal, 67%; in the test on ACHN renal, 64.6%. The growth with CAKI-1 renal was 53.2%; in the test on A498 renal, 52.5%; with CCRF-CEM leukemia, 70%; in the test on MOLT-4 leukemia, 86.4%; with SR leukemia, 50.5%; in the test with RPMI-8226 leukemia it was 41.7%. Further, the growth in the test with OVCAR-8 ovarian is 63.2%; in the test on OVCAR-5 ovarian it was 73.2%; in the test on OVCAR-4 ovarian, 52%; in the test on SK-OV-3 ovarian it was 78.3%; with IGROV1 ovarian, 74.8%; with OVCAR-3 ovarian, 63.7%. Besides, the growth in the test with HS 578T breast is 85.6%; with NCI/ADR-RES ovarian, 47.7%.

As for `CCN1CCN(CC(=O)Nc2ccc(-c3cn4c(n3)sc3cc(Oc5ccnc(C(=O)NC)c5)ccc34)cc2)CC1`, the growth in the test on SK-MEL-2 melanoma was 42.5%; with EKVX NSCLC it was 100%; with SN12C renal, 85.9%; with UO-31 renal, 60.1%; in the test on TK-10 renal, 89.5%; in the test on ACHN renal, 73.2%. Further, the growth in the test with CAKI-1 renal is 67.4%; in the test on A498 renal, 81.8%; in the test with CCRF-CEM leukemia, 44.9%; with MOLT-4 leukemia, 60.6%; in the test with SR leukemia it was -16.9% (active); with RPMI-8226 leukemia, 59.2%. The growth was 92.4% in the test on OVCAR-8 ovarian; 91.2% in the test on OVCAR-5 ovarian; 87.5% in the test on OVCAR-4 ovarian; 44.8% with SK-OV-3 ovarian; 84.8% with IGROV1 ovarian; 88.8% in the test on OVCAR-3 ovarian. In addition, the growth was 94% with HS 578T breast and 89% in the test on NCI/ADR-RES ovarian.

Consider `CC(=O)OC(c1ccccc1)C1CCOC1=O` (stereo not given), for which the growth in the test with SK-MEL-2 melanoma is 96.5%; with EKVX NSCLC, 78.8%; in the test with SN12C renal, 102%; in the test with UO-31 renal it was -82.3% (active); in the test with TK-10 renal it was 92.4%; with ACHN renal it was 96.5%. The growth with CAKI-1 renal is 75.2%; in the test on A498 renal, 98.7%; with CCRF-CEM leukemia, 109%; with MOLT-4 leukemia, 82.8%; in the test on SR leukemia it was 122%; with RPMI-8226 leukemia it was 111%. The growth in the test with OVCAR-8 ovarian is 104%; in the test on OVCAR-5 ovarian, 86.8%; in the test with OVCAR-4 ovarian it was 88.3%; in the test on SK-OV-3 ovarian it was 106%; in the test with IGROV1 ovarian it was 102%; in the test with OVCAR-3 ovarian it was 102%. The growth with HS 578T breast is 111%; in the test with NCI/ADR-RES ovarian, 97%.

`O=c1c2ccccc2c(=O)c2c1sc1c(=O)c3ccc(O)cc3c(=O)c12`: the growth in the test on SK-MEL-2 melanoma was -60.2% (active); in the test with EKVX NSCLC, -57.7% (active); in the test on SN12C renal, -88.2% (active); with UO-31 renal, -52% (active); in the test on TK-10 renal it was -95.4% (active); in the test on ACHN renal it was -77.3% (active). Besides, the growth was -68.5% (active) in the test on CAKI-1 renal; -98.3% (active) with A498 renal; -23.3% (active) with CCRF-CEM leukemia; -40.1% (active) with MOLT-4 leukemia; -16.6% (active) in the test on SR leukemia; -38.6% (active) in the test with RPMI-8226 leukemia. The growth with OVCAR-8 ovarian is -11.5% (active); with OVCAR-5 ovarian, -74.7% (active); in the test with OVCAR-4 ovarian it was -90.2% (active); in the test with SK-OV-3 ovarian it was -92.1% (active); in the test on IGROV1 ovarian, -24% (active); in the test on OVCAR-3 ovarian, -57.1% (active). Besides, the growth in the test with HS 578T breast was -5.23% (active); with NCI/ADR-RES ovarian, -14.1% (active).

In the case of `CC1CCN(C(=S)SCC(=O)NC(=O)c2ccccc2)CC1`, the growth is 102% in the test on SK-MEL-2 melanoma; 102% with EKVX NSCLC; 109% in the test with SN12C renal; 92% with UO-31 renal; 99.8% in the test with TK-10 renal; 112% in the test on ACHN renal. For the same compound, the growth is 102% with CAKI-1 renal; 99.6% in the test on A498 renal; 106% with CCRF-CEM leukemia; 93.6% in the test with MOLT-4 leukemia; 80.6% with SR leukemia; 102% with RPMI-8226 leukemia. Further, the growth in the test with OVCAR-8 ovarian was 112%; with OVCAR-5 ovarian, 101%; in the test with OVCAR-4 ovarian, 96.6%; with SK-OV-3 ovarian, 104%; with IGROV1 ovarian, 107%; in the test with OVCAR-3 ovarian it was 111%. Further, the figures for the growth with HS 578T breast and with NCI/ADR-RES ovarian were 102% and 105%, respectively.

On to `CCc1ccc(CCC(=O)Nc2ncc(Cc3ccccc3)s2)o1`, for which the growth in the test on SK-MEL-2 melanoma is 44.4%; in the test on EKVX NSCLC, 36.1%; with SN12C renal, 42.3%; in the test on UO-31 renal, 40.3%; in the test with TK-10 renal, 63.1%; in the test on ACHN renal it was 44.4%. The growth is 33.3% in the test with CAKI-1 renal; 22.9% with A498 renal; 19% in the test on CCRF-CEM leukemia; 22.2% in the test on MOLT-4 leukemia; 22.6% in the test on SR leukemia; 29.4% with RPMI-8226 leukemia. For the same compound, the growth in the test with OVCAR-8 ovarian was 28.4%; in the test with OVCAR-5 ovarian, 38.9%; in the test on OVCAR-4 ovarian, 61.5%; with SK-OV-3 ovarian, 34.4%; in the test on IGROV1 ovarian it was 35.6%; with OVCAR-3 ovarian, -11.2% (active). The values for the growth with HS 578T breast and with NCI/ADR-RES ovarian were 9.99% (active) and 12.7%, respectively.
